Bioassay records (PubChem BioAssay)
In the library only some 0.97% were active in any assay of this set; here they are far more common.
A1 inh: inhibitors of the anti-apoptotic protein A1, read as caspase activation | 330,000 tested, 0.066% active | caspase activation, % (test concentration not listed) | AID 2462 | MEF A1-2A-BIM cells, Caspase-Glo 3/7 luminescence, 3 h; percent of clofoctol response, vehicle zero;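 active = over half of replicate activation scores above 10%, or exactly half above 10 with the replicate mean above 10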
TLR9-MyD88 block: blocks human TLR9 binding to MyD88; inhibition, % at 4.98 µM; AID 504734; Q9NR96+Q99836; CHO BLA complementation TLR9-MyD88, CCF4 FRET ratio; 340,000 tested, 0.21% active;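 active = inhibition above the mean over all tested compounds plus 3 SD, cut at about 21% in these data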;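 also: 0% = DMSO only wells and 100% = clavulanate BLA inhibitor control wells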
NOD2 RIPK2 PPI: blocks binding of human NOD2 to RIPK2. CHO BLA complementation NOD2-RIPK2, CCF4 ratio. inhibition, % at 4.98 µM. 360,000 tested, 0.38% active. AID 624267; in the data active = inhibition above about 21%;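 also: 0% = vehicle only and 100% = reference blocker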
Target sequence (O43353 whole entry, looked up): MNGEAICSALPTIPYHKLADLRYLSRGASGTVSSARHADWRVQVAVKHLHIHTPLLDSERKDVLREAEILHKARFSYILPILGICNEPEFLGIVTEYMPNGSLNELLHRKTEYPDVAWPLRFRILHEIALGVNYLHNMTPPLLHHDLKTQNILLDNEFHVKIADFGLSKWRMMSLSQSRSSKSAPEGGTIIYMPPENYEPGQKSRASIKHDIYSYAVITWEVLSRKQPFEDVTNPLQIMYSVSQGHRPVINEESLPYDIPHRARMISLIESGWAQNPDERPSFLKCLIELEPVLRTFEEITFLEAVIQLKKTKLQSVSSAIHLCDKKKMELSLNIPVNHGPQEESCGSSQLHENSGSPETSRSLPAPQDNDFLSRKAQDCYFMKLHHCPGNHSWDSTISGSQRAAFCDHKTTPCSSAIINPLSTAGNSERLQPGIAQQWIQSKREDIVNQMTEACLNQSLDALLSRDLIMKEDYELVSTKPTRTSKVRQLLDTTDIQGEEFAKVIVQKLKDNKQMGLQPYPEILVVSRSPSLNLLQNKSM
B2AR ag: agonists of human beta-2 adrenergic receptor inducing internalization | response, % (concentration not given with the values) | 340,000 tested, 0.43% active | AID 504454 | Am2.2-beta2AR cells, FAP receptor internalization, flow cytometry;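 active = response above a set limit, near 3 SD of response in nonfluorescent compounds, cut at about 42% in these data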
TLR4 MyD88 comp: inhibitors of human TLR4-MyD88 binding. HeLa CL3-4 TLR4/MyD88 BLA complementation, FRET ratio. O00206+Q99836. AID 861. 200,000 tested, 0.18% active. inhibition, % at 8.4 µM; in the data active = inhibition above about 25%;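 also: 0% = vehicle and 100% = reference inhibitor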
NTR1 ag: activates human neurotensin receptor 1. P30989. NTR1-U2OS beta-arrestin-GFP spot imaging, agonist mode. activation, % at 20 µM. 330,000 tested, 0.17% active;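 active = activation at or above 40% of the spot to cytoplasm intensity ratio, with at least 20 cells analyzed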;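 also: 0% = DMSO without peptide and 100% = 100 nM NTR1 peptide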
TLR9-MyD88 conf: TLR9-MyD88 interaction inhibition, confirmation. shares compounds with TLR9-MyD88 block. CHO TLR9/MyD88 BLA complementation, CCF4 FRET ratio. 680 tested, 51% active. AID 540250. inhibition, % at 4.98 µM;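 active = mean inhibition across three repeats above about 21% taken from the earlier screen, limit read from the data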;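 also: blue over green emission ratio reports constitutive TLR9 MyD88 association via BLA complementation; 0% = DMSO vehicle wells and 100% = clavulanate BLA inhibitor wells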
BLA nonselective: counter-screen for TLR9-MyD88 inhibitors: non-selective beta-lactamase inhibitors | shares compounds with TLR9-MyD88 block | CHO-BLA cells, CCF4 FRET ratio, BLA reporter | inhibition, % at 4.98 µM | 680 tested, 7% active | AID 540251;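 active = mean inhibition above a 50% cutoff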;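 also: counterscreen of TLR9-MyD88 hits on CMV-driven BLA in CHO-K1 cells; 0% = DMSO alone and 100% = clavulanate blocking BLA; higher means less blue over green ratio so more BLA blockade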
TLR9 CHO tox: CHO cell toxicity counter-screen for TLR9-MyD88 inhibitors. shares compounds with TLR9-MyD88 block. TLR9-MyD88 CHO cells cytotoxicity, luminescence. inhibition, % at 4.98 µM. 680 tested, 39% active; in the data active = inhibition above about 11%
* marks the source's active call; other numbers are inactive results; · = not tested or not shown.

SMILES | A1 inh | TLR9-MyD88 block | NOD2 RIPK2 PPI | B2AR ag | TLR4 MyD88 comp | NTR1 ag | TLR9-MyD88 conf | BLA nonselective | TLR9 CHO tox
CCN(CC)c1ccc(/C=N/NC(=O)c2cc(C)nc3ccccc23)cc1 | -1 | -7 | 5 | 3 | · | 1 | · | · | ·
O=Nc1c(O)n(Cc2cccc(Cl)c2)c2ccccc12 | 0 | 26* | 20 | 6 | 4 | 2 | 18 | 16 | 14*
O=C(Nc1cccc(Cl)c1)N1CCN(C2c3ccccc3-c3ccccc32)CC1 | 0 | 1 | -2 | 0 | · | 2 | · | · | ·
COc1ccc(OC)c(NC(=O)/C=C/c2ccccc2[N+](=O)[O-])c1 | -3 | -2 | -5 | 0 | 5 | 2 | · | · | ·
Cc1cc(C)cc(CC(=O)N2CCC2(C)C(=O)NS(=O)(=O)Cc2ccccc2)c1 (stereo not given) | · | · | 1 | · | · | · | · | · | ·
CCCCN(CC)CCNC(=O)Cn1cc2c(n1)-c1c(oc(C(=O)N3CCCC3)c1C)CC2 | 0 | 4 | 1 | -14 | · | 0 | · | · | ·
Cc1ccccc1NC(=S)Nc1ccc2cn[nH]c2c1 | 0 | -6 | -8 | 3 | -4 | 0 | · | · | ·
Cc1ccc(Cn2cccc2/C=C2/C(=N)N3C=CSC3=NC2=O)cc1 | 2 | 30* | -7 | 11 | 1 | 2 | 6 | 11 | 16*
CCCC(=O)Nc1ccc2c(c1)nc(CCN1CCN(c3ccccn3)CC1)n2C | 1 | 27* | -5 | -13 | · | 2 | 2 | 3 | 3
Cc1ccc(S(=O)(=O)Nc2cccc3ncccc23)s1 | -1 | 44* | 55* | 37 | 19 | 22 | 20 | 8 | 101*
O=C(N/C(=C\c1ccc([N+](=O)[O-])cc1)C(=O)N1CCOCC1)c1ccco1 | -1 | 1 | 1 | -8 | · | 0 | · | · | ·
CS(=O)(=O)c1ccc(C(=O)OCC(=O)NCc2cccs2)cc1[N+](=O)[O-] | 1 | 22* | 10 | 17 | · | 39 | 29* | 14 | 78*
O=C(CSc1ccc(-c2ccccc2)nn1)c1cccs1 | -2 | -1 | 1 | -5 | 4 | 0 | · | · | ·
CC(C)(C)c1cnnn1-c1ccc(C(=O)CCl)cc1 | 2 | -2 | 3 | 45* | 0 | -3 | · | · | ·
CC(=O)c1ccc(NC(=O)COC(=O)Cn2cnc3ccccc32)cc1 | 0 | 1 | -2 | 0 | · | 1 | · | · | ·
Cc1ccnc(SCCn2c(N3CC(C)OC(C)C3)nc3c2c(=O)n(C)c(=O)n3C)n1 (stereo not given) | 0 | 4 | -8 | -5 | 2 | 4 | · | · | ·
O=C1C=CC(=O)N1c1ccccc1N1C(=O)C=CC1=O | · | 46* | -4 | 9 | · | · | 66* | 38 | 99*
CC(C)=CCSc1nnc([C@@H](NC(=O)OC(C)(C)C)C(C)C)o1 | 0 | -13 | -5 | 1 | -5 | -4 | · | · | ·
C=C1C(=O)C=C2CN(C(=O)c3ccccc3)[C@@](Cc3ccc(F)cc3)(C(=O)OC)[C@@H]12 | 0 | 9 | 48* | 79* | -8 | 2 | · | · | ·
CC(NC(=O)OCc1ccccc1)C(=O)Oc1cc2oc(=O)cc(-c3ccccc3)c2cc1Cl (stereo not given) | -2 | 34* | 38* | 2 | 5 | 1 | 16 | 22 | -10
CCC(C)[C@H](NC(=O)N1CCC(C)CC1)C(=O)O (stereo not given in full) | 0 | -4 | -7 | 8 | · | 2 | · | · | ·
O=C(N/N=C\c1c[nH]c2ccccc12)c1ccc(O)cc1 | 0 | 21* | 3 | 1 | · | 0 | 0 | 0 | 1
CCCCc1nc2ccccc2c(NC(=O)CN(CC)CC)c1CCC | -1 | -3 | -3 | -2 | -3 | 2 | · | · | ·
COc1ccc(/C=C2\C(=O)NC(=O)c3ccccc32)cc1OC | · | 31* | -5 | 18 | · | · | 54* | 58* | 26*
N#Cc1cccc(NC(=O)COC(=O)CCc2nc3ccccc3c(=O)[nH]2)c1 | 0 | 21* | -6 | 0 | -12 | -2 | -1 | 0 | -2
SMILES | A1 inh | TLR9-MyD88 block | NOD2 RIPK2 PPI | B2AR ag | TLR4 MyD88 comp | NTR1 ag | TLR9-MyD88 conf | BLA nonselective | TLR9 CHO tox
O=C(NCC1CCCO1)c1cccc2c1C(=O)c1ccc(N3CCC(Cc4ccccc4)CC3)cc1S2(=O)=O (stereo not given) | 0 | 32* | 51* | 2 | · | 1 | 23* | 25 | 10
O=c1c2cc([N+](=O)[O-])ccc2sn1-c1ccccc1 | · | 29* | 7 | · | · | · | 37* | 0 | 87*
O=C(NNC(=O)C1CCC1)c1ccc(Cl)cc1 | 1 | -13 | 3 | 3 | · | 2 | · | · | ·
COCCNC(=O)Cn1nc(C)c2ccccc2c1=O | -1 | 4 | 5 | -4 | 0 | 1 | · | · | ·
C/C(=N\NC(=O)c1ccc2c(c1)OCCO2)c1ccccc1 | -8 | 14 | -18 | -11 | · | 0 | · | · | ·
O=Nc1onc(-c2ccc([N+](=O)[O-])cc2)c1NO | 0 | 36* | 2 | 0 | 7 | 0 | 4 | 2 | 0
COCCn1c(=O)[nH]c(=O)c2c1nc(-c1ccc(-c3ccc(Cl)cc3[N+](=O)[O-])o1)n2Cc1ccccc1 | 0 | -5 | 1 | 28 | -8 | 1 | · | · | ·
COc1ccc(CNC(=O)c2cc(-c3ccc(OC)c(OC)c3)on2)cc1 | 1 | 23* | -4 | 3 | -5 | 1 | 1 | 0 | -4
O=C(NC1CCCCC1)c1cccc2c1C(=O)c1ccc(N3CCC(Cc4ccccc4)CC3)cc1S2(=O)=O | 0 | 80* | 21 | 6 | · | -1 | 37* | 41 | 1
CCn1c(O)c(/C=C2\C=NN=C2c2ccccc2)sc1=S | 1 | 9 | 5 | 3 | · | 10 | · | · | ·
O=C(OCn1ncc(Cl)c(Cl)c1=O)c1ccccc1Cl | 0 | 31* | 54* | 40 | 16 | · | 28* | 23 | 99*
O=C1/C(=C/c2ccco2)CCc2ccccc21 | -2 | 4 | -5 | -7 | -7 | 1 | · | · | ·
CCOC(=O)C1=C(c2ccccc2)O/C(=C(/C#N)C(F)(F)F)S1 | 3 | · | · | · | 12 | 13 | · | · | ·
O=C1N/C(=N\S(=O)(=O)c2ccccc2)S/C1=C\c1cc([N+](=O)[O-])ccc1O | 1 | 25* | 11 | 7 | · | -1 | 9 | 13 | 0
CCN(CC)S(=O)(=O)c1ccc(OC)c(NC(=O)c2cc([N+](=O)[O-])ccc2Cl)c1 | 2 | -4 | -7 | 6 | -7 | 2 | · | · | ·
CC12CC(=O)C3C(CCC4=CC(=O)CCC43C)C1CC=C2CC(=O)O (stereo not given) | · | 0 | -9 | 3 | · | · | · | · | ·
